DNA FID counter = compounds displacing fluorescent DNA intercalator, primary screen, artefact control for HCV NS3 helicase inhibitor project, biochemical, FID fluorescence | 290,000 tested, 0.17% active | inhibition, % at 7.9 µM | DNA fluorescent intercalator displacement; in the data active = inhibition above about 37%;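 note: 0% = vehicle and 100% = reference compound; higher means more ethidium bromide displaced from hairpin DNA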
PREPL inhibitor = PREPL enzyme inhibitors, primary screen, biochemical, fluorescence polarization | Prolyl endopeptidase-like (Homo sapiens), Q4J6C6 | 320,000 tested, 0.68% active | recombinant PREPL, fluorescence polarization activity-based probe | inhibition, % at 5.96 µM; in the data active = inhibition above about 43%;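 note: 0% = enzyme with DMSO and 100% = wells lacking enzyme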
TMEM16A inh = TMEM16A chloride channel inhibitors, primary screen, cell-based, HTS. Anoctamin-1 (Mus musculus), Q8BHY3. HEK293 TMEM16A/YFP iodide influx fluorescence, ionomycin. normalized B-score (activity score, 25-100; higher = stronger inhibition) at 10 µM. 310,000 tested, 1.2% active. AID 588511, 2011;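 active = ratio plate-corrected score three or more library SD toward inhibition, starting fluorescence score within five deviations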;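 note: score derived from kinetic fluorescence span divided by baseline fluorescence per well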
PP5 primary = PP5 phosphatase inhibitors, primary screen, biochemical, fluorescence | 320,000 tested, 0.18% active | Serine/threonine-protein phosphatase 5 (Homo sapiens), P53041 | purified PP5c, OMFP substrate fluorescence | inhibition, % at 6.7 µM;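 active = inhibition above the campaign's mean inhibition across all tested compounds plus 3 SD, cut at about 9.5% in these data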;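 note: 0% = DMSO only and 100% = 100 µM cantharidin control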
Target sequence (P53041 whole entry, looked up): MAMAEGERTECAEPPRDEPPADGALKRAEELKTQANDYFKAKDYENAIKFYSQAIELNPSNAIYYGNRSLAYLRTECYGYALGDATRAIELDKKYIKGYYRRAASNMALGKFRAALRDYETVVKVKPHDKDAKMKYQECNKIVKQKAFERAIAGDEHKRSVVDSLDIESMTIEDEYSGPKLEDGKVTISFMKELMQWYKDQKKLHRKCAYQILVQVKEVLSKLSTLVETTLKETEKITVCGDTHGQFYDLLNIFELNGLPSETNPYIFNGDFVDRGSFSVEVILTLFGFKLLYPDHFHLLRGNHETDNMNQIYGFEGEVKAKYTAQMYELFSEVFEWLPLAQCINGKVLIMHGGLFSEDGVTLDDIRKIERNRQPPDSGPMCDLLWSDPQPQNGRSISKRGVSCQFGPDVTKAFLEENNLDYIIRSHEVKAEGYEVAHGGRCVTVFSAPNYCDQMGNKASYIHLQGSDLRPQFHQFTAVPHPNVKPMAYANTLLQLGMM
PP1 inh = PP1-alpha phosphatase inhibitors, primary screen, counter-screen for PP5 inhibitor project, biochemical, fluorescence, OMFP substrate, single point; inhibition, % at 6.7 µM; 320,000 tested, 0.9% active; Serine/threonine-protein phosphatase PP1-alpha catalytic subunit (Homo sapiens), P62136; purified PP1alpha;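 active = inhibition above the mean inhibition of all tested compounds plus 3 SD, computed separately for each screening campaign, cut at about 15% in these data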
TMEM16A act = TMEM16A chloride channel activators or potentiators, primary screen, cell-based, HTS. Anoctamin-1 (Mus musculus), Q8BHY3. HEK293 TMEM16A/YFP-H148Q/I152L, iodide quench fluorescence; active compounds read low. B-score at 10 µM. 340,000 tested, 0.3% active. AID 623877, 2012;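 active = fluorescence-ratio B-score plate-corrected deviation score at least 3 library SD below zero, with starting fluorescence score within 5 deviations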;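 note: channel opened by trigger with iodide after compound preincubation; score built on the fluorescence ratio of max minus min over baseline; more negative score means more quench and so TMEM16A activation or potentiation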
The depositor's hits bear a star; i = inactive; / = not tested or not shown. Rows were chosen to be rich in hits. Some 2.7% of all compounds tested hit in one or more screens of this group.

SMILES	DNA FID counter	PREPL inhibitor	TMEM16A inh	PP5 primary	PP1 inh	TMEM16A act
CCn1c(N2CCC(Cc3ccccc3)CC2)nc2c1c(=O)[nH]c(=O)n2C	-23	57*	i	3	3	i
COc1ccc(-c2cc(C(F)(F)F)nc(SCC(=O)N3CC(C)OC(C)C3)n2)cc1OC (stereo unspecified)	-11	/	/	/	/	-4.6*
O=C1/C(=C/c2ccccc2)SC(=S)N1CC(=O)N1CCCCC1c1cccnc1 (stereo unspecified)	-34	8	i	2	17*	i
NC(=S)NN=C1c2cc(OCCN3CCOCC3)ccc2-c2ccc(OCCN3CCOCC3)cc21	54*	32	i	3	-2	i
CN1C(=O)[C@@H]2C[C@@]3([C@@]45C[C@H]6C(=O)N(C)[C@@H](Cc7ccccc7)C(=O)N6[C@@H]4Nc4ccccc45)c4ccccc4N[C@H]3N2C(=O)[C@@H]1Cc1ccccc1	/	29	i	0	4	i
COc1ccc(/C=C\C(=O)O[C@@H]2C(O)C(O[C@@H]3OC(C)[C@H](O[C@@H]4OCC(O[C@H]5O[C@H](CO)[C@@H](O)C(O)C5O)C(O)C4O)C(O)C3O)[C@H](OC(=O)[C@]34CCC(C)(C)C[C@@H]3C3=CCC5[C@@]6(C)CC(O)C(O[C@@H]7OC(CO)C(O)[C@H](O)[C@H]7O)[C@@](C)(C(=O)O)C6CC[C@@]5(C)[C@]3(CO)CC4)O[C@H]2C)cc1 (stereo partly specified)	/	14	/	/	/	-32*
CCN1CCN(c2cc(C)c3cc(NC(=O)c4cncc(Br)c4)ccc3n2)CC1	38*	15	i	2	0	i
Cc1cc(=O)n2[nH]c(-c3ccc(F)cc3)cc2n1	0	0	i	2	-4	i
COc1ccc(Cn2c(=O)sc3ccccc32)cc1	-10	4	i	1	-2	i
O=C(Nc1cc(C(F)(F)F)cc(C(F)(F)F)c1)Nc1cnn(-c2ccc([N+](=O)[O-])cc2)c1C(F)(F)F	0	6	100*	-1	-4	i
CCOC(=O)/C(C#N)=C/c1c(OCC)n(CC)c2ccccc12	-13	12	100*	3	2	i
CCOc1ccc(CNc2ccc(N3CCCC3)cc2)cc1	-2	44*	i	1	16*	i
Cn1c(N2CCN(c3ccccn3)CC2)nc2c1c(=O)n(Cc1ccc(Cl)cc1)c(=O)n2C	-2	1	100*	2	-3	i
CCOc1ccc(N=Nc2c(=O)[nH]n3c(=O)c4c([nH]c23)CCCC4)cc1	-24	25	i	4	12	i
Cc1ccc(Nc2cc(C)nn2-c2nc(C)cc(C)n2)cc1	-22	11	i	3	14	i
COc1ccc(C(Nc2ccc(S(=O)(=O)NCC3CCCO3)cc2)C(=O)NC(C)(C)C)cc1OC (stereo unspecified)	-28	2	i	1	-1	i
N#Cc1c(-c2cccs2)cc(-c2ccccn2)nc1N	-9	17	i	4	16*	i
CC(=O)Nc1sc(C)c(C)c1C(=O)OCC(=O)N(CC(C)C)c1c(N)n(Cc2ccccc2)c(=O)[nH]c1=O	/	3	i	1	7	-6.6*
Cc1noc(C)c1COc1ccc(C(=O)NCCc2ccccn2)cc1	-10	3	i	0	-1	i
OCCNc1nc(Nc2ccccc2)nc2ccccc12	15	0	i	0	-1	i
CC1CCc2c(sc3nc(C4CC4)nc(N4CCN(C(=O)c5ccco5)CC4)c23)C1 (stereo unspecified)	-20	-5	100*	3	1	i
COc1ccc(N2CCN(C(=O)c3ccc4c(c3)NC(=O)C(CSCc3ccc(C)cc3)N4)CC2)cc1 (stereo unspecified)	-28	29	i	0	19*	/
CCN(Cc1ccncc1)C(=O)c1ccc2c(c1)S(=O)(=O)c1ccccc1C2=O	-10	-1	i	0	3	i
O=C(Nc1nc2ccc(Cl)cc2s1)c1ccco1	0	-5	i	-2	2	i
c1ccc(CN2CCN(C(c3ccccc3)c3ccccc3)CC2)cc1	21	-5	i	3	7	i
SMILES	DNA FID counter	PREPL inhibitor	TMEM16A inh	PP5 primary	PP1 inh	TMEM16A act
CCCc1c(-c2ccc(O)cc2)nn(-c2ccc(O)cc2)c1-c1ccc(O)cc1	/	0	100*	3	3	i
CCC(C(=O)NCc1ccco1)n1nc(C)c2c(C)n(-c3ccccc3)nc2c1=O (stereo unspecified)	1	0	i	2	-2	i
O=C(NC1CC1)c1ccc2c(c1)ncn2C1CCCC1	-2	8	i	7	7	i
CCOc1cc(/C=C2/C(=N)N3C(=NC2=O)SN=C3S(=O)(=O)CC)ccc1OC(=O)c1ccco1	-12	36	i	0	-2	i
CCN(CC)S(=O)(=O)c1cccc(-c2nnc(SCCCC(=O)c3ccc(F)cc3)o2)c1	-26	-1	i	1	2	-4.6*
Clc1ccccc1OCc1nnc(-c2ccccc2Br)o1	-7	-4	i	2	2	i
CCCNC(=O)Cn1c(=O)/c(=C/c2ccc(-c3cccc([N+](=O)[O-])c3)o2)s/c1=C\C(=O)C(C)(C)C	/	/	/	/	/	i
COc1cccc(C(=O)N2CCN(c3ccc(N4CCOCC4)nn3)CC2)c1	/	10	i	-1	-1	i
Cc1cc(N2CCCC2)nc2ccc(NC(=S)NCCCN3CCC(C)CC3)cc12	47*	29	i	2	-4	i
Cc1cccc(N2CCN(C(=O)c3ccc4c(c3)NC(=O)C(CSCc3ccc(F)cc3)N4)CC2C)c1 (stereo unspecified)	-32	18	i	0	19*	/
COc1cc(/C=C2/SC(=S)N(Cc3ccccc3)C2=O)cc(Cl)c1O	18	-79	i	0	-2	i
COC(=O)NCC(c1cccnc1)N1CCN(c2ccccc2)CC1 (stereo unspecified)	-2	-5	i	0	-4	i
Cn1cc(C(=O)c2ccc(Cl)cc2)cc1-c1nc2ccccc2n1C	-28	5	100*	5	-1	i
COc1cc(Cl)ccc1OCc1cc(C(=O)NCc2cc(C(C)C)no2)no1	-27	-12	i	2	2	i
O=C(C1CCC1)N1CCc2cc(S(=O)(=O)N3CCCCC3)ccc21	-5	3	i	1	-1	i
CCCCCN(C(=O)CCC(=O)OCC(=O)N1CCCCC1C)c1c(N)n(CCCC)c(=O)[nH]c1=O (stereo unspecified)	-42	10	i	-1	-4	i
O=C(N/N=C/c1cc([N+](=O)[O-])cc(Br)c1O)C12CC3CCC(CC(C3)C1)C2	-10	10	100*	0	-2	i
CC(C)(C)NC(=O)NC(=O)COC(=O)c1cc[n+]([O-])cc1	0	21	i	1	2	i
Cc1ccc(SCC(=O)Nc2cc([N+](=O)[O-])ccc2O)cc1	0	1	25*	0	5	i
CSc1ccc(CCNC(=O)Cn2ncc3c([nH]c4ccccc43)c2=O)cc1	-15	9	i	-8	-4	i
CC(Sc1ccc(S(=O)(=O)N2CCN(C)CC2)cn1)C(=O)NC1CCCCC1 (stereo unspecified)	/	-2	/	2	-2	i
